Bioassay records (PubChem)
Mito fusion act – mitochondrial division inhibition or fusion activation; S. cerevisiae fusion-defective mutant growth rescue, CellTiterGlo 48 h; Potency, µM (highest dose often 46.1 µM), actives largely listed as activators; actives 0.23% (n = 320,000); further: nearly all actives have a fitted effect of over 45% in size
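Read-out: ATP-based luminescence (CellTiterGlo, 10 min ambient) reporting growth of fusion-defective ts yeast after 48 hours at 37C on glycerol/ethanol YPEG medium in the presence of compound.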
RORg inh – ROR gamma (mouse) transcription inhibition; actives 5.4% (n = 310,000); P51450; Potency, µM (top dose mostly 53.6 µM), actives largely listed as inhibitors; Drosophila S2 Gal4-RORgamma UAS-luciferase reporter, 20 h; further: nearly all actives have a fitted effect of over 60% in size
Target sequence (P51450 whole entry, looked up, the tested form may be a part): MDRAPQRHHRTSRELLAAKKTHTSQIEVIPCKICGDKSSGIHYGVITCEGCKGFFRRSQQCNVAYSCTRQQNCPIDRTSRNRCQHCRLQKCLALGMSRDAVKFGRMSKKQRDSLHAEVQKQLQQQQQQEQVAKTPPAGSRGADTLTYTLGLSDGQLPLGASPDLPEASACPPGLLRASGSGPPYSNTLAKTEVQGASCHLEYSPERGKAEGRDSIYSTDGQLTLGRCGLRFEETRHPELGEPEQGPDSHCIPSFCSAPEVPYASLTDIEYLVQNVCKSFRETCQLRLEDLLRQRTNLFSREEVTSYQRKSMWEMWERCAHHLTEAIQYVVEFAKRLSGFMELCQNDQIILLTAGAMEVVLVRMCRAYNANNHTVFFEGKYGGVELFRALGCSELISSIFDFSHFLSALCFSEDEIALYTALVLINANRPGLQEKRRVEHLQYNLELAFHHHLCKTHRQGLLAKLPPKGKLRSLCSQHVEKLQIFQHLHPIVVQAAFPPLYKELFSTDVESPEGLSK
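Stably transfected Drosophila Schneider cells are the test system, with ROR gamma fused to Gal4 and luciferase under UAS control; luminescence is read after 20 hr of 700 uM copper sulfate induction at ambient temperature.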
Chronic BCR inh – blocks chronic active B-cell receptor signaling. ABC-DLBCL IkBa-CBG/CBR reporter, luminescence ratio, 4 h. Potency, µM (doses to about 46.1 µM), hits mostly inhibitors. actives 0.05% (n = 340,000). AID 493014; active means well fitted inhibition curve with a large enough effect in the signal ratio, with a control signal flat, not every such curve was filed as active; inconclusive means small, poorly fitted or top-dose-only effect, or effect the other way, or a change in a side signal; the % refers to the signal ratio
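TMD8 human ABC-DLBCL cells with doxycycline-inducible IκBα–green luciferase fusion and unfused red luciferase, in 0.5% FBS medium; compounds up to 46 uM, 4 h at 37C. Green/red luminescence ratio, filter-overlap corrected, fitted to concentration-response curves.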
uPA generation – cell surface uPA generation inhibition | cell surface uPA generation assay, qHTS | Potency, µM (highest dose often 38.3 µM), usual class: inhibitors | actives 0.31% (n = 330,000) | AID 540303; active means well fitted inhibition curve with a large enough effect; inconclusive means small, poorly fitted or top-dose-only effect; inactive means no such curve, though single readings can be large or run the other way; tested in mouse RAW 264.7 cells; further: nearly all actives have a fitted effect of over 55% in size
a7 integrin act – activates integrin-mediated alleviation for muscular dystrophy; alpha7betagal myoblasts, beta-gal FDG fluorescence, 48 h; Potency, µM (top dose mostly 38.3 µM), hits mostly activators; actives 0.064% (n = 350,000); AID 624291; further: nearly all actives have a fitted effect of over 60% in size
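alpha7betagal+/- myoblasts (passage 13, 250/well) treated 48 h at 37C with compounds at 1:260 dilution of DMSO stock. Lysed, then beta-galactosidase activity read as FDG fluorescence (ex 480/em 540) after 30 min, with pre-read for autofluorescence.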
VP16 counter – inhibits Gal4-VP16 luciferase reporter, ROR gamma counter-screen; Drosophila S2 Gal4-VP16 UAS-luciferase, luminescence, 20 h; Potency, µM (top dose mostly 53.6 µM), usual class: inhibitors; actives 3.5% (n = 310,000);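 further: Gal4-VP16 expression switched on by copper sulfate through the metallothionein promoter; nearly all actives have a fitted effect of over 50% in size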
Each line names hits and unclear results; the compound was inactive in the other large screens; ! = a repeat was not active. In the library only some 5.5% were active in any assay of this set; here they are far more common. Unless noted, the call rests on the fitted dose curve; in most records, active means well fitted curve in the direction sought with a large enough effect; inconclusive means small, poorly fitted or top-dose-only effect, or another doubt; inactive means no such curve, though single readings can be large; an effect the other way counts as inactive or inconclusive.

O=c1[nH]c(=S)[nH]c(O)c1/C=C1/C=c2ccccc2=N1	RORg inh 13µM, Chronic BCR inh inconclusive, VP16 counter 13µM
CCCCCc1ccc(C(=O)CCCC)c(=S)[nH]1	RORg inh 2.51µM, Chronic BCR inh inconclusive
Cn1c(=O)oc2cc(S(=O)(=O)N3CCC(C(=O)NCCc4ccccc4)CC3)ccc21	Chronic BCR inh inconclusive
COC(=O)c1cc(=O)n(Cc2cccs2)c(=Nc2ccc(F)cc2)s1	RORg inh inconclusive, Chronic BCR inh inconclusive, uPA generation inconclusive, VP16 counter inconclusive
NC(Cc1ccc(Oc2cc(I)c(O)c(I)c2)c(I)c1)C(=O)O (stereo not given)	none (no result: Mito fusion act, Chronic BCR inh, uPA generation, a7 integrin act)
C[C@H](CCC(=O)O)C[C@H](C)C[C@H](C)C(=O)/C=C(\O)[C@H](C)C[C@H](C)C/C=C/[C@@H](C)[C@@H](O)[C@@H](C)[C@@H](O)C[C@@H]1CC[C@@](C)(C2CC[C@@](C)([C@@H](C)O)O2)O1 (stereo not given in full)	RORg inh inconclusive, VP16 counter 6.3µM (no result: Mito fusion act, Chronic BCR inh, uPA generation, a7 integrin act)
COc1ccc(C(=O)OC2CCN(C)CC2)cc1	RORg inh 12.6µM
Cc1ccc(-c2n[nH]c(=S)n2-c2ccccc2)cc1	RORg inh inconclusive, VP16 counter inconclusive
CCOC(=O)c1cc(CC)sc1/N=C/c1c(O)[nH]c(=S)[nH]c1=O	RORg inh 18µM, VP16 counter inconclusive
O=C(/C=C/c1ccc2c(c1)OCO2)c1c(O)n(CCc2ccccc2)c(=O)[nH]c1=O	none
CC(C)[C@@]1(NC(=O)[C@@H]2C[C@@H]3c4cccc5[nH]cc(c45)C[C@H]3N(C)C2)O[C@@]2(O)[C@@H]3CCCN3C(=O)[C@H](Cc3ccccc3)N2C1=O	Mito fusion act 23.1µM!, RORg inh 2.82µM!, Chronic BCR inh inconclusive, uPA generation inconclusive, VP16 counter inconclusive (no result: a7 integrin act)
COc1cc(-c2cccc([C@H]3[C@@H]4C=CC[C@@H](C)[C@@H]4C(=O)N3Cc3ccccc3)c2)cc(OC)c1OC	uPA generation inconclusive (no result: Mito fusion act)
Cc1ccc(S(=O)(=O)NN)c(C)c1N1CCCC1=O	a7 integrin act inconclusive
C(=C\c1ccc2ccccc2n1)/c1ccccc1	Chronic BCR inh inconclusive, uPA generation 5.62µM
O=C(c1ccc2c(=O)n(Cc3ccc4c(c3)OCO4)c(=S)[nH]c2c1)N1CCC2(CC1)OCCO2	RORg inh 13µM, VP16 counter inconclusive (no result: uPA generation)
CC(=O)CC(c1ccccc1)c1c(O)c2cc(O)ccc2oc1=O (stereo not given)	none (no result: Mito fusion act, Chronic BCR inh, uPA generation, a7 integrin act)
C=Cn1ccnc1P(=S)(c1ccc(N(C)C)cc1)c1nccn1C=C	RORg inh 10µM, Chronic BCR inh inconclusive, VP16 counter inconclusive
Cc1ccc(S(=O)(=O)N(C)/N=C/c2ccc(N(C)C)cc2)cc1	Chronic BCR inh inconclusive
CCN(CC)c1ccc(/C=C/[N+](=O)[O-])cc1	RORg inh 8.91µM
CCc1ccc(N2C(=O)NC(=O)/C(=C/c3cccn3CCOc3ccc(C(C)CC)cc3)C2=O)cc1 (stereo not given)	RORg inh 0.794µM, Chronic BCR inh inconclusive, VP16 counter inconclusive
S=c1nc(-c2ccccc2)n(-c2ccccc2)[nH]1	RORg inh 10µM, VP16 counter inconclusive
CC(C)=CCCC1(C)C=Cc2c(O)c3c(c(CC=C(C)C)c2O1)OC12C(=CC4CC1C(C)(C)OC2(C/C=C(/C)C(=O)O)C4O)C3=O (stereo not given)	RORg inh 2.82µM, VP16 counter 2.24µM (no result: Mito fusion act, Chronic BCR inh, uPA generation, a7 integrin act)
ClCBr	none (no result: Mito fusion act, Chronic BCR inh, uPA generation, a7 integrin act)
NCCCNCCSP(=O)(O)O	none (no result: Chronic BCR inh, uPA generation, a7 integrin act)
CC(C)C#N	none (no result: Mito fusion act, Chronic BCR inh, uPA generation, a7 integrin act)
CCC1(CC)CCNC1=O	none (no result: Mito fusion act, Chronic BCR inh, uPA generation, a7 integrin act)
Cc1oc(-c2ccccc2)nc1CN1C(=O)C(C)N=C(c2ccccc2F)c2cc(Cl)ccc21 (stereo not given)	RORg inh 12.6µM
CCO[C@H]1OC(C(=O)N2CCN(Cc3ccc4c(c3)OCO4)CC2)=C[C@@H](c2ccc(Br)cc2)[C@@H]1CCCO	uPA generation inconclusive
COC(C(=O)C(O)C(C)O)C1Cc2cc3cc(OC4CC(OC5CC(O)C(OC)C(C)O5)C(OC(C)=O)C(C)O4)c(C)c(O)c3c(O)c2C(=O)C1OC1CC(OC2CC(OC3CC(C)(O)C(OC(C)=O)C(C)O3)C(O)C(C)O2)C(O)C(C)O1 (stereo not given)	RORg inh 1.3µM, VP16 counter 1µM (no result: Mito fusion act, Chronic BCR inh, uPA generation, a7 integrin act)
Cc1cc(C)c(CN2CCN(C(=O)Cn3cnc4c(NCc5ccccc5)ncnc43)CC2)c(C)c1	Chronic BCR inh inconclusive, uPA generation inconclusive (no result: Mito fusion act, RORg inh, VP16 counter)
Cc1cc(-c2n[nH]c(=S)n2CC(C)C)cs1	RORg inh 5µM, VP16 counter inconclusive
